Laboratory results taken from the supplement of paper PMC11732987, “Enantioselective OTUD7B fragment discovery through chemoproteomics screening and high-throughput optimisation” (Communications Chemistry, 2025).

Experiments:
Experiment in all cases: log2 ratio of Biotin-Ahx-Ub-VS probe labelling (fragment/DMSO); higher = less target engagement (more negative = stronger competition), active = hit call of the paper (q ≤ 0.05, log2 ratio ≤ -1)
Conditions in all cases: compound concentration: 200 uM; treatment time: 3 h
USP42 = target: T1, USP42 (UniProt Q9H9J4)
T1 sequence (whole entry): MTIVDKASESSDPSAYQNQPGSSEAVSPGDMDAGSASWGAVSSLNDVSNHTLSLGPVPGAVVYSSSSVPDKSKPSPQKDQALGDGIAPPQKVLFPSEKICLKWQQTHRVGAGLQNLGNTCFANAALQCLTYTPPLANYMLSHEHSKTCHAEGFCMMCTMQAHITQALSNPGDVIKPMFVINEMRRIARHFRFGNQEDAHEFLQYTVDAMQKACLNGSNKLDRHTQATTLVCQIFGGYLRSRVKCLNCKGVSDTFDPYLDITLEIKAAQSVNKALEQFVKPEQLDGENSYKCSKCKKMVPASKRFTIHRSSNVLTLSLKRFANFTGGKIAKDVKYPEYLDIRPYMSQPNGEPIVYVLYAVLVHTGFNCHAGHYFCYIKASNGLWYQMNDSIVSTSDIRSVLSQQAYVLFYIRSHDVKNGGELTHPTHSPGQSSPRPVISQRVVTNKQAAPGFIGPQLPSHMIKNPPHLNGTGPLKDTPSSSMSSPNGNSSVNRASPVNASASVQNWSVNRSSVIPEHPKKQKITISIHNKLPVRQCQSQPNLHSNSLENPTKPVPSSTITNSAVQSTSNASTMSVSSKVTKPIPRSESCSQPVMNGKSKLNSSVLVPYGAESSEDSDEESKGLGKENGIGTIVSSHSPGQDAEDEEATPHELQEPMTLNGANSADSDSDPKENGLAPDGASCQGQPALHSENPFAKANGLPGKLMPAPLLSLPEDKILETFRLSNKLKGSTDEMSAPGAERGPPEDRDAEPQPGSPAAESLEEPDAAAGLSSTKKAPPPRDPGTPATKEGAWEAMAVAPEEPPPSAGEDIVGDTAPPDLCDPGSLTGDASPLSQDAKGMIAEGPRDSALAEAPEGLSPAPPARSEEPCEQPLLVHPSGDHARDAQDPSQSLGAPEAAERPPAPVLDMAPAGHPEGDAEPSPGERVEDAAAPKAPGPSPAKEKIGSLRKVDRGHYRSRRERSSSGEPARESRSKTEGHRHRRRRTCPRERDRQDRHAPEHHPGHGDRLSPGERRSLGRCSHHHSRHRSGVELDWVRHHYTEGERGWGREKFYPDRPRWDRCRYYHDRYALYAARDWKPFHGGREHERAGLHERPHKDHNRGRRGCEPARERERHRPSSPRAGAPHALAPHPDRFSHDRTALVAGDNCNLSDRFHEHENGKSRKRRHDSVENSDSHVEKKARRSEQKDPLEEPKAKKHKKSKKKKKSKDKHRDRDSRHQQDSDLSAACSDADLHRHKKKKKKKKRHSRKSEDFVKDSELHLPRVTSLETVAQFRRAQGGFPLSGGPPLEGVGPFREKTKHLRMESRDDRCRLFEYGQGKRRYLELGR
Method in brief: (§1)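 Using Biotin-Ahx-Ub-VS at 0.5 µM final for 1 h, DUBs were labelled in HEK293T lysate (495 µg per sample) that had first been treated in triplicate with fragment at 200 µM or vehicle for 3 h. NeutrAvidin enrichment, LysC and trypsin digestion and diaPASEF LC-MS/MS followed. Spectronaut label-free quantities were global-median-normalised. Values are average log2 fragment/vehicle ratios by unpaired t-test, using proteins with ≥2 unique peptides.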

USP46 = USP46 (UniProt P62068)
Sequence of USP46 (P62068 whole entry): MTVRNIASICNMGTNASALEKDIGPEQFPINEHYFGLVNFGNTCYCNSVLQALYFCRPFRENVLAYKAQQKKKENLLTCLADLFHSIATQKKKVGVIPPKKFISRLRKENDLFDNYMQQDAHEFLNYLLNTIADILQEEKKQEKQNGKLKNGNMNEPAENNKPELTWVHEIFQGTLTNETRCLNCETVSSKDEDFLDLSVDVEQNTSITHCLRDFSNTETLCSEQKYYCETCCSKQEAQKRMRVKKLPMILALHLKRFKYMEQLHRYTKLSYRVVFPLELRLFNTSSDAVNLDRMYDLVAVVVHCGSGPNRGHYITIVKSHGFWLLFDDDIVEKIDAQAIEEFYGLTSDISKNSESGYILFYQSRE
Method in brief: as §1

USP47 = target: T2, USP47 (UniProt Q96K76)
T2 sequence (whole entry): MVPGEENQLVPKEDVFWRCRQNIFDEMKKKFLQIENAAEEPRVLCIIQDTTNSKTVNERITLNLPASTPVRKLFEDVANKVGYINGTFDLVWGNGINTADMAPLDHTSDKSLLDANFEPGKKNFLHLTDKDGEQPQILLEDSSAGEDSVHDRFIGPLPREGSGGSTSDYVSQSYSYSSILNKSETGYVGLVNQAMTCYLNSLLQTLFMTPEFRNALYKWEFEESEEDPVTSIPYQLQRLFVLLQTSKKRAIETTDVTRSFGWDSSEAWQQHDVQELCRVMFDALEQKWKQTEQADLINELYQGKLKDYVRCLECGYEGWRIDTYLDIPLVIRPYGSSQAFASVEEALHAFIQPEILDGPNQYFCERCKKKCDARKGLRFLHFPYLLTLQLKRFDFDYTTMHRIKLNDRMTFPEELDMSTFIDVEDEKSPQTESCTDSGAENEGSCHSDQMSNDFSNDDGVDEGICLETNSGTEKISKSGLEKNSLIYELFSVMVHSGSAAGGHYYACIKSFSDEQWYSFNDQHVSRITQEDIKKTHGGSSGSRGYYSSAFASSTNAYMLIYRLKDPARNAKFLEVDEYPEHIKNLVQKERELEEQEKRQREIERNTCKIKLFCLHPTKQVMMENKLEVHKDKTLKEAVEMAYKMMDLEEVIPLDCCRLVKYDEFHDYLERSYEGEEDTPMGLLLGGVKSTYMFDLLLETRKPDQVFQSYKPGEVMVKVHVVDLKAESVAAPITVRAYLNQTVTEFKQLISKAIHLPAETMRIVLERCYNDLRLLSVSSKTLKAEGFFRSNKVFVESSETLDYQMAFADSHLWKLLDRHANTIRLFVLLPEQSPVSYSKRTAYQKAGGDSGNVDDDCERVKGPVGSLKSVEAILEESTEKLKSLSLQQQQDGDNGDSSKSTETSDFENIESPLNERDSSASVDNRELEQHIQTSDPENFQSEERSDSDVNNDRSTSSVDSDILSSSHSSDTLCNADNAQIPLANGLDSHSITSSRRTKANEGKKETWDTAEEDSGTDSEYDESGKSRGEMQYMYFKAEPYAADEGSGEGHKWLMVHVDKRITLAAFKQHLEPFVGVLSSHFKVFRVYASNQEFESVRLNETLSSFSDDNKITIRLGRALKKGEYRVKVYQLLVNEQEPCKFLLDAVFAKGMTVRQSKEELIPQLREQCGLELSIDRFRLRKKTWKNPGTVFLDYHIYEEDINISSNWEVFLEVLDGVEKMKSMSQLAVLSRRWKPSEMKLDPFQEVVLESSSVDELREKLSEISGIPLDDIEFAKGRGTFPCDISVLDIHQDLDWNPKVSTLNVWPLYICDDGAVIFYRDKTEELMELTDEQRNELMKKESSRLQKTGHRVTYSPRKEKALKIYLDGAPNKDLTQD
Method in brief: as §1

USP48 = target: T3, USP48 (UniProt Q86UV5)
T3 sequence (whole entry): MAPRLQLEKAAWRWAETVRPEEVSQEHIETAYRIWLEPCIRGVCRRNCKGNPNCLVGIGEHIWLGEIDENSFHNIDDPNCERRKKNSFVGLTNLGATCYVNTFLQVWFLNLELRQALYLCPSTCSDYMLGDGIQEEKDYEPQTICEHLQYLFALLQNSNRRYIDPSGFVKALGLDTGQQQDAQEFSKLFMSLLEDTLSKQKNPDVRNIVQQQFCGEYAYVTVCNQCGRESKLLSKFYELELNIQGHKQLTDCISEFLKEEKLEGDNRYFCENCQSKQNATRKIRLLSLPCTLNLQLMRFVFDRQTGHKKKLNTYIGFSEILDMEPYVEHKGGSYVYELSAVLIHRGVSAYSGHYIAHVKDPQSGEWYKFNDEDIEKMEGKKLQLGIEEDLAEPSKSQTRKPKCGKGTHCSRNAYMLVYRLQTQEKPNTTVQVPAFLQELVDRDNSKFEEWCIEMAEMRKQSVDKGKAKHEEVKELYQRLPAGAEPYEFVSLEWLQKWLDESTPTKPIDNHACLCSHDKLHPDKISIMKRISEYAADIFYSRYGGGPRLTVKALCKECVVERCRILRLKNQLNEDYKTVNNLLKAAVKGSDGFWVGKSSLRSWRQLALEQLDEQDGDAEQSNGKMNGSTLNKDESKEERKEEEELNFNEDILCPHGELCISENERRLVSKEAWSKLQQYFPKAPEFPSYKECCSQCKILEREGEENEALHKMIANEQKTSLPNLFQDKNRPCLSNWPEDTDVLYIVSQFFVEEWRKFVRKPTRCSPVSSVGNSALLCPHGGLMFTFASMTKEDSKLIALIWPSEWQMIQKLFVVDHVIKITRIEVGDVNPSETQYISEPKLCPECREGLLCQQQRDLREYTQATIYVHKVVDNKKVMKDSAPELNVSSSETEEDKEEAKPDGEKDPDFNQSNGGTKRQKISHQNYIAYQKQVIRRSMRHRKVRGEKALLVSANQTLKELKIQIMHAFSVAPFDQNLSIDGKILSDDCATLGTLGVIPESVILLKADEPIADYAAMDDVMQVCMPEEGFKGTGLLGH
Method in brief: as §1

USP5 = target: T4, USP5 (UniProt P45974)
T4 sequence (whole entry): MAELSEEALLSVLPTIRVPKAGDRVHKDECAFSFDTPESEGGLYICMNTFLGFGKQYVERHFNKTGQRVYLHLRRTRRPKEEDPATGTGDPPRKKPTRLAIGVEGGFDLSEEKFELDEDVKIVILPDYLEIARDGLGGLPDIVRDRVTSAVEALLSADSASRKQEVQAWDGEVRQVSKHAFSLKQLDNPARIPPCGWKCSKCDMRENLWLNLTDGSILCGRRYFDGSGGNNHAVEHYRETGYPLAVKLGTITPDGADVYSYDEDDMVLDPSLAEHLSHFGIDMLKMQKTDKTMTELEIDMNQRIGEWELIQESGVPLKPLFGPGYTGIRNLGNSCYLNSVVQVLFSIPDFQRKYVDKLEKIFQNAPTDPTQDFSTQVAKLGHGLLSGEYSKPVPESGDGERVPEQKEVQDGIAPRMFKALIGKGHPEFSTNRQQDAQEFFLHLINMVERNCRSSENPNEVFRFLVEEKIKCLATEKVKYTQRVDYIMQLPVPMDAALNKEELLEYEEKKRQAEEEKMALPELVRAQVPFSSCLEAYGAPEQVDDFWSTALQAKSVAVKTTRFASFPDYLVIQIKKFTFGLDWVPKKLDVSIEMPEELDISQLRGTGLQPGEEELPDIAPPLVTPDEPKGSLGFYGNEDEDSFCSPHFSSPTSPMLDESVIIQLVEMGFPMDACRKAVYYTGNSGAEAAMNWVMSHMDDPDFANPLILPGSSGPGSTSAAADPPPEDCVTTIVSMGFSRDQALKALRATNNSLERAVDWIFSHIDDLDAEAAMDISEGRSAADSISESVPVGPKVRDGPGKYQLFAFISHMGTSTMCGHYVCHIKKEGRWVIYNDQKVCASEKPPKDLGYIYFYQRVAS
Method in brief: as §1

USP54 = USP54 (UniProt Q70EL1)
Method in brief: as §1

USP7 = USP7 (UniProt Q93009)
Sequence of USP7 (Q93009 whole entry, looked up): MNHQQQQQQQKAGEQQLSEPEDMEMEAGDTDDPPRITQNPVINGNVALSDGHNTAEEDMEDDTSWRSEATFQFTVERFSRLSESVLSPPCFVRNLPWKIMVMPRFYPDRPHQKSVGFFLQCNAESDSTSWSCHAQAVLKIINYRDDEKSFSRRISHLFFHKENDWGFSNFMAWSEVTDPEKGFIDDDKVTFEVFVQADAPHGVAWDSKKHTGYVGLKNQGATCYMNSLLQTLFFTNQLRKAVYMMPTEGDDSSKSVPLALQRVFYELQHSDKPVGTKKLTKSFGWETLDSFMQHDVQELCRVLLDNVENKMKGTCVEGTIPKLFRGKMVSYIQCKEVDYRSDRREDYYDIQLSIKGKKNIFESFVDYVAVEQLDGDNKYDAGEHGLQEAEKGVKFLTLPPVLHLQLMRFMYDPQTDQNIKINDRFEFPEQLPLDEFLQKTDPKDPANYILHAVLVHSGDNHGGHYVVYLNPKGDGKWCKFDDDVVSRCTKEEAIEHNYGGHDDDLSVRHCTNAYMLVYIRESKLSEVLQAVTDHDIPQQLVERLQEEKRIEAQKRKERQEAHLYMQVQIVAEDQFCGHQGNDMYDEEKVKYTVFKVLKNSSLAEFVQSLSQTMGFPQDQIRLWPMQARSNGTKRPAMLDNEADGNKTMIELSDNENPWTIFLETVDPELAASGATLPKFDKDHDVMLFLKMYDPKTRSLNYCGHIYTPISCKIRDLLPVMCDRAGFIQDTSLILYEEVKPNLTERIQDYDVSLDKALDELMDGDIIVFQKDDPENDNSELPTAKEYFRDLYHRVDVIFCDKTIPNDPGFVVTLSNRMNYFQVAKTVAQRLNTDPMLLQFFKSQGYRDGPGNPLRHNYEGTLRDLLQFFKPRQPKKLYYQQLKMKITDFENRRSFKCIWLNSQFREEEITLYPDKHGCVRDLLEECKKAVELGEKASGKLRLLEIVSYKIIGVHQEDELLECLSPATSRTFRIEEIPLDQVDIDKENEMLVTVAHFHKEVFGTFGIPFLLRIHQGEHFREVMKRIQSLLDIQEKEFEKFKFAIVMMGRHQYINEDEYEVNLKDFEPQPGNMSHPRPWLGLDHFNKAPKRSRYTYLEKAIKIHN
Method in brief: as §1

USP8 = target: T5, USP8 (UniProt P40818)
T5 sequence (whole entry): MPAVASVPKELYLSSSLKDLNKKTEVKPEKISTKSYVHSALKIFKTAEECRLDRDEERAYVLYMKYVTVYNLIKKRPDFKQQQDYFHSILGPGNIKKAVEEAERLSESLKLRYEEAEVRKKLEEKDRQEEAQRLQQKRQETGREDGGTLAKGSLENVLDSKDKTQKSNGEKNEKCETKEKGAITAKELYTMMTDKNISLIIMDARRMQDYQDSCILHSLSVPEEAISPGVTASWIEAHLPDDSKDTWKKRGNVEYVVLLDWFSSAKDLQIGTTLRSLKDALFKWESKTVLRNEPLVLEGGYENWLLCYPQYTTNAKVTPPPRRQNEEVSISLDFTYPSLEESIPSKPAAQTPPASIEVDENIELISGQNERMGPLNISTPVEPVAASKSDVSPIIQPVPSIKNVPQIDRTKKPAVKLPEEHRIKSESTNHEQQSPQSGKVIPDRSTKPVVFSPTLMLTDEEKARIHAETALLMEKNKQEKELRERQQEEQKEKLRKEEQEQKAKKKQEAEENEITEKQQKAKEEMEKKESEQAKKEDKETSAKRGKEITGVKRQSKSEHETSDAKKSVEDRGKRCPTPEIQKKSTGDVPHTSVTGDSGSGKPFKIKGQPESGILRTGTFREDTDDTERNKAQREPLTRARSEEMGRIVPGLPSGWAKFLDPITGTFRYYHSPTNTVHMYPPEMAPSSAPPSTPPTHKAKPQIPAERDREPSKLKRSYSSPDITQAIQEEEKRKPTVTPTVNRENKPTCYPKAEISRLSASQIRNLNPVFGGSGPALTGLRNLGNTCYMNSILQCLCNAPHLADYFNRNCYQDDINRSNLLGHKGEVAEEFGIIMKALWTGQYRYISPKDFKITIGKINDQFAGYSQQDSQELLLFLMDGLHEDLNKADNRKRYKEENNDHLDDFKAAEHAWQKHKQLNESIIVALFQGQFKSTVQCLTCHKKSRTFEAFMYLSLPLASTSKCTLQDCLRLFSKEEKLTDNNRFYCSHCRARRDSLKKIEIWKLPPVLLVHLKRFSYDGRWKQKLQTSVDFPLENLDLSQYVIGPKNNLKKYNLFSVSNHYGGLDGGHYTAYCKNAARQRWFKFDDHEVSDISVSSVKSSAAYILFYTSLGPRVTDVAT
Method in brief: as §1

USP9X = USP9X (UniProt Q93008)
Sequence of USP9X (Q93008 whole entry): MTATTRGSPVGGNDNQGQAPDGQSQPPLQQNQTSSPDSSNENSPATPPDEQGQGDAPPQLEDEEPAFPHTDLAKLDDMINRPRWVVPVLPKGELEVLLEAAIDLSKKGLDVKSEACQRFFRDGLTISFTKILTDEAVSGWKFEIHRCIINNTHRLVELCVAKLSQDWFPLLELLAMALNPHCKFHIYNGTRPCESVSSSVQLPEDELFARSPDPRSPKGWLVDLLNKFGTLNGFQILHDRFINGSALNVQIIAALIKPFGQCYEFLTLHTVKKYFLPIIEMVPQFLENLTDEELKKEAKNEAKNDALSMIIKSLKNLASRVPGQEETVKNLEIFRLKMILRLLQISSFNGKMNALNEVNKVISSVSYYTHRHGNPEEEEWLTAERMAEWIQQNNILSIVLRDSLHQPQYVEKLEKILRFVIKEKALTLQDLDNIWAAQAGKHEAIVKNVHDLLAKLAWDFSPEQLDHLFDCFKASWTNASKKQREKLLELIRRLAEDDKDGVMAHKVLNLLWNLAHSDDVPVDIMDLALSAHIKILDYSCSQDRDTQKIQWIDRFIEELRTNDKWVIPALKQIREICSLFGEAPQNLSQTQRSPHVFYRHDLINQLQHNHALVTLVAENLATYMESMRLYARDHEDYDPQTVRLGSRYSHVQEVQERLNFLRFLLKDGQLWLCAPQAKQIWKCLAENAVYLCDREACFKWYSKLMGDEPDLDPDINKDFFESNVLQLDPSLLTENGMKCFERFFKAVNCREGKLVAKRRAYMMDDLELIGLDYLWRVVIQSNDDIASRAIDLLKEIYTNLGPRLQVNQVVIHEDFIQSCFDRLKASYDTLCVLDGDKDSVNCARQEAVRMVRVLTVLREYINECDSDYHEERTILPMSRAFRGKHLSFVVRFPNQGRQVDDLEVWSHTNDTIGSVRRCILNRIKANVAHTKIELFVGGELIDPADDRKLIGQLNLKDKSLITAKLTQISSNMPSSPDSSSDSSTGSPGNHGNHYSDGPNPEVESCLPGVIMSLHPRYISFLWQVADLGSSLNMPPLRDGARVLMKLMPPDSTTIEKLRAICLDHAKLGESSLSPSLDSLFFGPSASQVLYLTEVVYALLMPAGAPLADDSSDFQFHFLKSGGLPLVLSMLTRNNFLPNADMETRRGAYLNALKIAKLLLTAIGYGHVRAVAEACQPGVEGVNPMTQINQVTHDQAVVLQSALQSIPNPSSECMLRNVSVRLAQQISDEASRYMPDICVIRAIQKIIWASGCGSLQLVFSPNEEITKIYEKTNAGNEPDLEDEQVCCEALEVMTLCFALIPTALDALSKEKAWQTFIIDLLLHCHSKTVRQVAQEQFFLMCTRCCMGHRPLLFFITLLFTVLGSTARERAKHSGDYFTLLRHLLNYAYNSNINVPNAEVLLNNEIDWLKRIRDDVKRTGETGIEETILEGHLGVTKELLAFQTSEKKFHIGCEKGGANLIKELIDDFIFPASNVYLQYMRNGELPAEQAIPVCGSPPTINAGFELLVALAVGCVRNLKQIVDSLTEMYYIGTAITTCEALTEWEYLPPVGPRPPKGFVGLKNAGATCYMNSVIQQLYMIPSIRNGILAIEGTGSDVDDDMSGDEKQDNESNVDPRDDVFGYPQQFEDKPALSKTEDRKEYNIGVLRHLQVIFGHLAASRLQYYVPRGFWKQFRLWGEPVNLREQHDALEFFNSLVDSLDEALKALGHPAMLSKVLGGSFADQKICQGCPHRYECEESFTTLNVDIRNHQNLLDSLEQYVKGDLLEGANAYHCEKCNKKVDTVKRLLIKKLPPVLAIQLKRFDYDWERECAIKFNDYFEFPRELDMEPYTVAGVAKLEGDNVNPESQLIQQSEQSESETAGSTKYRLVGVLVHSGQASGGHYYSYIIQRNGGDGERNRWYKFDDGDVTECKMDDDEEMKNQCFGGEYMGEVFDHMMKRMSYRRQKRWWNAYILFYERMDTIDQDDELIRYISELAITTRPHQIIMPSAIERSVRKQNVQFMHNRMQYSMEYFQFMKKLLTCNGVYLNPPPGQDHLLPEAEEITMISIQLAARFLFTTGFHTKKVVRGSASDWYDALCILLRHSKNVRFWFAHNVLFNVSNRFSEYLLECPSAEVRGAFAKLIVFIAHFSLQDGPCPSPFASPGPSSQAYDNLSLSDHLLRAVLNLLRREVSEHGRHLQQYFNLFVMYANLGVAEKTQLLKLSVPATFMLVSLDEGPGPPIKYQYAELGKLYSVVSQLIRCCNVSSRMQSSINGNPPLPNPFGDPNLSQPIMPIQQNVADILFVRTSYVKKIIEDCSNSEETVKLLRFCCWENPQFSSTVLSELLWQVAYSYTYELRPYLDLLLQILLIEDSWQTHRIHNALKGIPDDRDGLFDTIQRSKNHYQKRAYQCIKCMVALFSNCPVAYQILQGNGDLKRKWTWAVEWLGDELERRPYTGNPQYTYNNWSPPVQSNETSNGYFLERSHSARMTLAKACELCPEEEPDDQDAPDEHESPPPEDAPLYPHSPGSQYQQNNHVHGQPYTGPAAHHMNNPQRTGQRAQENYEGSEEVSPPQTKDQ
Method in brief: as §1

UniProt O00487 = target: UniProt O00487
Sequence of UniProt O00487 (O00487 whole entry): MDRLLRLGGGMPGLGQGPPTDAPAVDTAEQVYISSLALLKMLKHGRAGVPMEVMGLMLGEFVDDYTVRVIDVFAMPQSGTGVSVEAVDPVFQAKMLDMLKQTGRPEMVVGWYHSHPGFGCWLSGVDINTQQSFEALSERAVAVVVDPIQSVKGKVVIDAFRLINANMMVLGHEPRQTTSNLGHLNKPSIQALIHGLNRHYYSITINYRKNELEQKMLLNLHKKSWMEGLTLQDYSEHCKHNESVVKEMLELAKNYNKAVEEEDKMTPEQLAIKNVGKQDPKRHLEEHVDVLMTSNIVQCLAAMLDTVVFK
Method in brief: as §1

Measured: log2 ratio of Biotin-Ahx-Ub-VS probe labelling

O=C(CCl)NC1CCC2(CC1)OCCO2
inactive: USP42 -0.0532 | USP46 -0.121 | USP47 0.154 | USP48 -0.263 | USP5 -0.0178 | USP54 0.457 | USP7 -0.157 | USP8 -0.255 | USP9X -0.361 | UniProt O00487 -0.145
